# Reference: the supplement of paper PMC8371130
# Structures can show the parent of a compound that is named as a salt.
# Tested on: HL-1
# Assay: relative cell viability (CellTiter-Glo) vs DMSO control (% of DMSO control); higher = more viable cells
# Procedure, shortened: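 One day after HL-1 mouse atrial cardiomyocytes were plated (1000 cells per well, 384-well plates) with compounds at 40, 200, 1000 or 5000 nM in 0.01% DMSO, they were transferred to a hypoxic workstation at 1% O2. After 48 h there, the cells were reoxygenated for 24 h in a normal incubator, and comparison cells stayed in normoxia throughout the same time. Cell viability was quantified with CellTiter-Glo luminescence and normalised to vehicle-treated control cells.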
# [1] = oxygen condition: hypoxia 48 h (1% O2) + reoxygenation 24 h, 40 nM
# [2] = oxygen condition: hypoxia 48 h (1% O2) + reoxygenation 24 h, 200 nM
# [3] = oxygen condition: hypoxia 48 h (1% O2) + reoxygenation 24 h, 1000 nM
# [4] = oxygen condition: hypoxia 48 h (1% O2) + reoxygenation 24 h, 5000 nM
# [5] = oxygen condition: normoxia 72 h, 40 nM
# [6] = oxygen condition: normoxia 72 h, 200 nM
# [7] = oxygen condition: normoxia 72 h, 1000 nM
# [8] = oxygen condition: normoxia 72 h, 5000 nM
SMILES,relative cell viability [1],relative cell viability [2],relative cell viability [3],relative cell viability [4],relative cell viability [5],relative cell viability [6],relative cell viability [7],relative cell viability [8]
O=C(O)/C=C/c1ccc(Cn2ccnc2)cc1 [Ozagrel],102,97.4,85.7,29.5,105,107,90,18
CCN(CC)CCOC(=O)C1(C2CCCCC2)CCCCC1 [Dicyclomine HCl],94.1,95.7,97.1,100,92.4,101,97.2,105
Cc1ccccc1N1C(=O)c2cc(S(N)(=O)=O)c(Cl)cc2NC1C (stereo unspecified) [Metolazone],104,107,107,111,109,110,112,116
CC(=O)NS(=O)(=O)c1ccc(N)cc1 [sulfacetamide sodium],97.5,98.4,106,104,102,107,107,108
CC(COc1ccccc1)N(CCCl)Cc1ccccc1 (stereo unspecified) [Phenoxybenzamine HCl],101,97.6,93.1,95.4,101,101,91.5,107
C#C[C@]1(OC(C)=O)CC[C@H]2[C@@H]3CCC4=C[C@@H](OC(C)=O)CC[C@@H]4[C@H]3CC[C@@]21C [Ethynodiol diacetate],97.7,103,113,111,104,110,104,116
N[C@@H](Cc1cc(I)c(Oc2ccc(O)c(I)c2)c(I)c1)C(=O)O [Liothyronine Sodium],105,108,111,109,103,102,108,107
CC(C)(CO)[C@@H](O)C(=O)NCCC(=O)O [Pantothenic acid],100,103,104,108,100,101,99.5,106
C[C@]12CCC3=C4CCC(=O)C=C4CC[C@H]3[C@@H]1CC[C@@]2(O)CC#N [Dienogest],103,104,106,103,105,102,107,107
O=C(O)[C@H](CC(=O)N1C[C@H]2CCCC[C@H]2C1)Cc1ccccc1 [Mitiglinide calcium],108,101,99.7,108,101,102,104,110
CCCc1ncc(C[n+]2ccccc2C)c(N)n1 [Amprolium HCl],104,104,108,110,97.4,104,110,100
Cc1cn([C@H]2C[C@H](N=[N+]=[N-])[C@@H](CO)O2)c(=O)[nH]c1=O [Zidovudine],106,109,119,112,110,110,112,109
COC(=O)C1=C(C)NC(C)=C(C(=O)OC)C1c1ccccc1[N+](=O)[O-] [Nifedipine],96.4,77.6,85.4,63.7,105,80.7,75.6,59
Nc1ncnc2c1ncn2[C@@H]1O[C@H](CO)[C@@H](O)[C@H]1O [Adenosine],104,107,113,108,104,108,111,110
C=C(c1ccc(C(=O)O)cc1)c1cc2c(cc1C)C(C)(C)CCC2(C)C [Bexarotene],103,102,109,107,106,107,107,95.4
C[C@]12CC[C@@H]3c4ccc(O)cc4CC[C@H]3[C@@H]1CCC2=O [Estrone],102,107,107,109,102,105,107,115
CC1Cc2ccccc2N1NC(=O)c1ccc(Cl)c(S(N)(=O)=O)c1 (stereo unspecified) [Indapamide],106,104,110,114,105,102,106,121
CCCCCCCCOc1ccccc1C(=O)Nc1ccc(C(=O)OCC[N+](C)(CC)CC)cc1 [Otilonium Bromide],101,107,108,114,107,105,110,114
Cc1ccccc1C(=O)Nc1ccc(C(=O)N2CCCC(O)c3cc(Cl)ccc32)c(C)c1 (stereo unspecified) [Tolvaptan],97.3,104,104,110,96.7,104,106,108
C=C1c2cccc(O)c2C(=O)C2=C(O)[C@]3(O)C(=O)C(C(N)=O)=C(O)[C@@H](N(C)C)[C@@H]3[C@@H](O)[C@H]12 [Methacycline hydrochloride],98.1,99.7,107,109,102,105,103,99.7
Cc1ccc(S(=O)(=O)NC(=O)NN2CC3CCCC3C2)cc1 (stereo unspecified) [Gliclazide],104,110,111,104,112,113,118,112

SMILES,relative cell viability [1],relative cell viability [2],relative cell viability [3],relative cell viability [4],relative cell viability [5],relative cell viability [6],relative cell viability [7],relative cell viability [8]
COCCOC(=O)C1=C(C)NC(C)=C(C(=O)OC/C=C/c2ccccc2)C1c1cccc([N+](=O)[O-])c1 (stereo unspecified) [Cilnidipine],101,105,110,109,107,109,103,110
Cc1ccc(C(=O)c2cc(O)c(O)c([N+](=O)[O-])c2)cc1 [Tolcapone],101,100,103,116,98.4,102,103,113
C[C@@H]1CCN(C(=O)CC#N)C[C@@H]1N(C)c1ncnc2[nH]ccc12 [Tofacitinib citrate],97,104,100,107,106,102,98.7,103
CCOc1cc(N)c(Cl)cc1C(=O)NCC1CN(Cc2ccc(F)cc2)CCO1 (stereo unspecified) [Mosapride citrate],105,106,104,104,104,109,103,109
OC(CNCC(O)C1CCc2cc(F)ccc2O1)C1CCc2cc(F)ccc2O1 (stereo unspecified) [Nebivolol],106,109,106,112,103,107,112,115
Nc1nc(F)nc2c1ncn2[C@@H]1O[C@H](CO)[C@@H](O)[C@@H]1O [Fludarabine],104,101,107,109,101,107,104,83.7
CCN(CC)CCOC(=O)c1ccc(N)cc1 [Procaine],100,102,109,108,105,104,105,110
OC[C@@H](O)[C@@H](O)[C@H](O)[C@H](O)CO [D-Mannitol],102,86.9,113,113,106,98.9,108,87.3
CCC(NC(C)C)C(O)c1ccc(O)c(O)c1 (stereo unspecified) [Isoetharine Mesylate],98.5,96.3,95.5,106,95.4,107,78.7,111
COc1ccc2[nH]cc(CCNC(C)=O)c2c1 [Melatonin],113,105,113,114,108,114,109,119
C[C@@]12C[C@@]3(O)O[C@@H](O1)[C@]1(COC(=O)c4ccccc4)[C@H]3C[C@@]12O[C@@H]1O[C@H](CO)[C@@H](O)[C@H](O)[C@H]1O [Paeoniflorin],106,102,108,118,107,111,109,118
CC[C@H]1OC(=O)C[C@@H](O)[C@H](C)[C@@H](O[C@@H]2O[C@H](C)[C@@H](O[C@H]3C[C@@](C)(O)[C@@H](O)[C@H](C)O3)[C@H](N(C)C)[C@H]2O)[C@@H](CC=O)C[C@@H](C)C(=O)/C=C/C(C)=C/[C@@H]1CO[C@@H]1O[C@H](C)[C@@H](O)[C@@H](OC)[C@H]1OC [Tylosin tartrate],102,108,99.4,99,101,92.6,100,91.8
Nc1nc(Cl)nc2c1ncn2[C@H]1C[C@H](O)[C@@H](CO)O1 [Cladribine],76.2,30.7,6.18,4.06,55.5,21.9,5.2,4.23
O=C(CCCN1CCC(O)(c2ccc(Cl)cc2)CC1)c1ccc(F)cc1 [Haloperidol],101,99.4,102,101,92.8,98,100,98.5
CCOc1nc2cccc(C(=O)OC(C)OC(=O)OC3CCCCC3)c2n1Cc1ccc(-c2ccccc2-c2nn[nH]n2)cc1 (stereo unspecified) [Candesartan cilexetil],106,104,97.6,4.71,98,102,101,4.11
CN(C)CCN(Cc1cccs1)c1ccccn1 [Methapyrilene HCl],104,104,104,84.1,109,107,111,111
CCCCOc1ccc(CC(=O)NO)cc1 [Bufexamac],109,100,111,117,105,107,107,110
CCCCCN(C)CCC(O)(P(=O)(O)O)P(=O)(O)O [Ibandronate sodium],100,95.3,93.1,91,99.9,99.4,92.6,84.4
Nc1nc(=O)c2c([nH]1)NCC(CNc1ccc(C(=O)N[C@@H](CCC(=O)O)C(=O)O)cc1)N2C=O (stereo partly specified) [Leucovorin Calcium],106,111,110,104,98,101,102,95.3
C[N+](C)(C)C[C@H](O)CC(=O)[O-] [L-carnitine],102,104,103,113,101,107,102,107
Cc1ccc(C)c(OCCCC(C)(C)C(=O)O)c1 [Gemfibrozil],98.5,104,101,103,102,113,106,106
